# IL1B secr inh: inhibitors of inflammasome signaling (IL-1 beta secretion); THP-1 LPS/ATP IL-1B secretion, AlphaLISA, 16 h; stronger effect = lower value; activity change, % at 57.5 µM; 360,000 compounds, 4.7% hits; AID 743279; in the data active = activity change below about -50%; inconclusive = mostly about -30% to -49%; note: % is set by controls: 0 for no effect and ±100 for the full control effect
#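 Secreted IL-1B measured by AlphaLISA bead assay after 16 h compound exposure of THP-1 cells; compounds (final up to 57.5 uM) added 1 h before LPS (250 ng/mL) and ATP (1.25 mM) stimulation; lower signal means less secretion.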
# MCF10A rereplic: induces DNA re-replication in MCF 10a normal breast cells | 350,000 compounds, 2.9% hits | MCF 10A DNA re-replication, Hoechst nuclear intensity, 48 h | Potency, µM (series often up to 46.1 µM), for inactives: at the top dose activity, positive = re-replication, usual class: activators | AID 624296; note: potency is the fitted concentration of half-maximal effect; % of control where 0% means no effect; nearly all actives have a fitted effect of over 50% in size
# SW480 rereplic: DNA re-replication induction in SW480 cells. SW480 DNA re-replication, Hoechst DNA content imaging, 48 h. Potency, µM (series often up to 46.1 µM), for inactives: top-dose re-replication activation, usual class: activators. 340,000 compounds, 1.8% hits. AID 624297; note: potency is the fitted concentration of half-maximal effect; % of control where 0% means no effect; nearly all actives have a fitted effect of over 55% in size
#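 Cells (250 per well) received 23 nL compound or DMSO by pin tool and were kept 48 hr at 37 C, 5% CO2. Nuclei were then stained with Hoechst for 40 min and scanned for DNA content.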
# RORg inh: ROR gamma (mouse) transcription inhibition; Drosophila S2 Gal4-RORgamma UAS-luciferase reporter, 20 h; P51450; Potency, µM (doses to about 53.6 µM), without a hit: top-dose activity change, negative = inhibition, hits mostly inhibitors; 310,000 compounds, 5.4% hits; note: potency is the fitted concentration of half-maximal effect; % is set by controls: 0 for no effect and ±100 for the full control effect; nearly all actives have a fitted effect of over 60% in size
# Target sequence (P51450 whole entry, looked up, the tested form may be a part): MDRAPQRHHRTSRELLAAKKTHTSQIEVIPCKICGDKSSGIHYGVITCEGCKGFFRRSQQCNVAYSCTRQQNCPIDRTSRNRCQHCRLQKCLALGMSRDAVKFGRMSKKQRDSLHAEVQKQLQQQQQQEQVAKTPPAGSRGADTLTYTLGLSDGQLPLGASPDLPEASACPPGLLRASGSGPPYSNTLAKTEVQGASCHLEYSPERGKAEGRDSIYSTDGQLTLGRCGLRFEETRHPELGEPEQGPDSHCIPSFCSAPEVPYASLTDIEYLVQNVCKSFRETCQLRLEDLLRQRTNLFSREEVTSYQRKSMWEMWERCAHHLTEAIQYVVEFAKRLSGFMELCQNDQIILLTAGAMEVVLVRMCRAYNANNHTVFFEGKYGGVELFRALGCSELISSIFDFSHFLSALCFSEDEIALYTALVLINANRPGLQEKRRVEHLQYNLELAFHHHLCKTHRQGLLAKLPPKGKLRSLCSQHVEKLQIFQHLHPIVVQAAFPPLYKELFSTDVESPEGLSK
#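 In this cell-based reporter format, copper sulfate (700 uM final) drives Gal4–ROR gamma fusion expression from a metallothionein promoter in Drosophila Schneider cells; compounds preincubated 1 hr, reporter read after 20 hr at ambient temperature.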
# Gal4-VP16 FLuc: Gal4-VP16 reporter inhibition counter-screen; Drosophila S2 Gal4-VP16 UAS-luciferase, luminescence, 20 h; Potency, µM (highest dose often 53.6 µM), for inactives: at the top dose activity, negative = inhibition, most hits filed as inhibitors; 310,000 compounds, 3.5% hits; AID 2546;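 note: Gal4-VP16 expression switched on by copper sulfate through the metallothionein promoter; potency is the fitted concentration of half-maximal effect; % is set by controls: 0 for no effect and ±100 for the full control effect; nearly all actives have a fitted effect of over 50% in size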
# * = called active by the depositor; ? = inconclusive; / = not tested or not shown; [ ] = remark or other dose. In the library only some 11% were active in any assay of this set; here they are far more common. Unless noted, calls come from the whole dose curve; as a rule, active = well fitted curve in the direction sought with a large enough effect; inconclusive = small, poorly fitted or top-dose-only effect, or another doubt; inactive = no such curve, though single readings can be large; an effect the other way counts as inactive or inconclusive.
SMILES,IL1B secr inh,MCF10A rereplic,SW480 rereplic,RORg inh,Gal4-VP16 FLuc
CCC(=O)O[C@H](CC(=O)O)C[N+](C)(C)C,/,/,/,-1%,-3%
Cn1cc(/C=N/n2cnc3scc(-c4ccc(Cl)cc4)c3c2=O)c2ccccc21,142,0.33µM*,0.58µM*,4%,-10%
CC(=O)c1ccc(NC(=O)c2sc3nc(N4CCOCC4)c4c(c3c2N)CCCC4)cc1,-8,2.3µM*,?,24%,16%
O=C(Nc1cc(C(F)(F)F)ccc1Cl)c1ccncc1,-19,2%,0%,-3%,7%
CSc1nc(-c2ccco2)cc(-c2ccccc2)c1C#N,-3,-3%,1%,16µM*,?
CCC(C)c1ccc(NC(=S)N2CCN(c3ccccn3)CC2)cc1 (stereo not given),1,17%,-3%,?,13µM*
CC(C)COC(=O)N(C)C[C@H]1OCc2cnnn2CCCC(=O)N([C@@H](C)CO)C[C@H]1C,27,/,/,/,/
CCc1cc2cc(C)cc(C)c2nc1SCC(=O)N1CCN(C(=O)c2ccco2)CC1,-54*,?,-1%,13%,6%
C1=C(c2ccc(-c3ccccc3)cc2)Nc2ncnn2C1c1ccco1 (stereo not given),41,9%,4%,11µM*,?
Cc1ccc(S(=O)(=O)CC(c2ccccc2)N2CCCCC2)cc1 (stereo not given),?,-2%,-12%,-3%,-10%
Cc1cccc(C)c1NC(=O)c1csc([C@@H]2O[C@H](CO)[C@H](O)[C@H](O)[C@H]2O)n1,43,/,/,/,/
CC(C)Cc1ccc(CN2C(C(C)C)C(=O)N(Cc3cn(CCC4OCCO4)nn3)CCS2(=O)=O)cc1 (stereo not given),-56*,/,/,/,/
N#CC1=C(N)Oc2n[nH]c(-c3ccc(F)cc3)c2C1c1cccnc1 (stereo not given),-2,1%,-7%,12%,0%
CCNc1ncc2nc(-c3ccc(Cl)cc3)c(=O)n(C[C@H]3CCCO3)c2n1,/,/,/,1%,-6%
CN(C)CCCNc1c2ccccc2nc2ccccc12,-103*,?,?,-39%,?
COC(=O)c1ccc(NC(=O)CSc2nnc(C)n2-c2ccccc2)cc1,14,12%,-4%,34%,-5%
Cc1ccc(C(=O)NC(C(=O)Nc2ccccc2)c2ccccc2)cc1 (stereo not given),0,?,13%,-3%,10%
O=C(Nc1ccccc1)c1ccc(CSc2ccccn2)cc1,-12,1%,2%[9.22 µM],2%,1%
Cc1c(C(=O)Nc2ccc(F)cc2)nnn1-c1cccc(C(F)(F)F)c1,-8,9%,0%,?,16µM*
CC(NC(=O)c1ccccc1F)c1nnc(SCC(=O)NC2=NCCS2)n1C (stereo not given),6,-15%,-21%,-17%,-2%
N#Cc1c(N2CCCC2)nc(N)c2c(N)nc(N3CCCC3)cc12,?,?,?,8.9µM*,-6%
CN1OC[C@@H]2CN(Cc3ccccc3)[C@H](c3cccc(-c4ccccc4)c3)C[C@@H]21,-22,/,/,/,/
CCOC(=O)C(=Cc1ccc(Br)cc1)C(=O)OCC,-97*,1.6µM*,7.3µM*,14µM*,?
Cc1cc2oc(=O)cc(CN3CCCCCCC3)c2cc1Cl,42,/,/,/,/
COc1ccccc1/C=C/C(=O)c1ccc(NC(C)=O)cc1,-107*,16µM*,5%,?,?
CCn1c(SCC(=O)NC(=O)c2ccccc2OC)nc2ccccc21,49,-2%,-3%,-25%,-1%
O=C(NC(=S)NCCc1ccccc1)c1ccco1,7,0%,-6%,6.3µM*,?
COc1ccc(/C=N\N=C2/SC(CC(=O)O)C(=O)N2c2ccc(O)cc2)cc1 (stereo not given),-5,16µM*,1%,-14%,-2%
N/C(=N\OC(=O)c1ccc([N+](=O)[O-])cc1)c1cccnc1,-4,-4%,-9%,?,?

# Assay outcomes deposited in PubChem BioAssay by National Center for Advancing Translational Sciences (NCATS).
